ALDH1A1 inh = qHTS Assay for Inhibitors of Aldehyde Dehydrogenase 1 (ALDH1A1); AID 1030, 2008; 220,000 tested, 7.3% active; Potency, µM (titrated, usually from 75.3 µM), actives largely listed as inhibitors; Purified ALDH1A1, NADH fluorescence, propionaldehyde substrate; Aldehyde dehydrogenase 1A1 (Homo sapiens), P00352
ALOX12 inhib = qHTS Assay for Inhibitors of 12-hLO (12-human lipoxygenase). 150,000 tested, 0.12% active. purified 12-hLO, xylenol orange hydroperoxide absorbance. Potency, µM (series often up to 57.1 µM), most hits filed as inhibitors. AID 1452, 2008. Polyunsaturated fatty acid lipoxygenase ALOX12 (Homo sapiens), P18054; active = well fitted inhibition curve with a large enough effect; inconclusive = small, poorly fitted or top-dose-only effect; also: nearly all actives have a fitted effect of over 55% in size
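Hydroperoxide output read as Fe(III)-xylenol orange absorbance, 573-to-405 nm ratio, after 30 min reaction with 40 uM arachidonic acid. Enzyme: 150 nM purified human 12hLO, 15 min compound preincubation; 25 mM Hepes pH 7.0, room temperature.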
LMNA splice mod = qHTS Assay for Modulators of Lamin A Splicing | Potency, µM (series often up to 46.1 µM), hits mostly inhibitors | 200,000 tested, 0.01% active | HeLa LMNA splicing GFP/RFP minigene ratio, 48 h; active = well fitted inhibition curve with a large enough effect in the signal ratio, with a control signal flat, not every such curve was filed as active; inconclusive = small, poorly fitted or top-dose-only effect, or effect the other way, or a change in a side signal; the % refers to the signal ratio
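S3 HeLa cells stably expressing lamin A-EGFP splicing minigene plus DsRed2, 600 cells/well, 48 h compound exposure at 37C. Laser-scanning cytometry; analysed as GFP (500-530 nm)/RFP (575-640 nm) total intensity ratio; 0.5% DMSO vehicle.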
PNC assembly inh = High Content Assay for Compounds that inhibit the Assembly of the Perinucleolar Compartment; PC3M PTB-GFP, PNC prevalence imaging, 16 h; stronger effect = lower value; activity change (PNC), negative = inhibition, % at 10 µM; 140,000 tested, 3.1% active;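 active = readout at or below -70, meaning at least 70% loss of cells showing the perinucleolar compartment, a nuclear body marking cancer cells; inconclusive = readout between -30 and a set limit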
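Compounds are pinned in duplicate onto adhered PC3M cells stably expressing GFP-tagged PTB and incubated 16 h at 37 C. Cells are then fixed, nuclei stained with Hoechst, and PNC-positive cells counted.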
HPGD block = qHTS Assay for Inhibitors of HPGD (15-Hydroxyprostaglandin Dehydrogenase); purified HPGD, NADH fluorescence kinetic, PGE2 substrate; Potency, µM, most hits filed as inhibitors; 150,000 tested, 4.3% active; AID 894, 2007
Target sequence (P15428 whole entry, looked up): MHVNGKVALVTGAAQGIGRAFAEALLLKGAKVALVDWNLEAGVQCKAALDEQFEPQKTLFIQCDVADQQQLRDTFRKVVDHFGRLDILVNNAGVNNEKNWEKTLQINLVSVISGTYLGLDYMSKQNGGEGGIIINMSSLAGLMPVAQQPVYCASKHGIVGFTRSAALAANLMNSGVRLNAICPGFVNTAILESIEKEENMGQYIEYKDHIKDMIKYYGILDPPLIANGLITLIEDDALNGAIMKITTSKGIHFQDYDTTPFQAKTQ
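20 nM HPGD preincubated 15 min at room temperature with compound in 50 mM Tris-HCl pH 8, 0.01% Tween 20. Started with 1 mM NAD+ and 30 uM prostaglandin E2; NADH fluorescence (360/450 nm) read 5 times over 30-s intervals, last minus first.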
A number is an active result; i = inactive; ? = inconclusive; nt = not tested or not shown; [ ] = remark or other dose. Most compounds without a hit are left out; they make up all but 10% or so of the library. Unless noted, calls follow the shape of the dose curve; as a rule, active = well fitted inhibition curve with a large enough effect (not every such curve was filed as active); inconclusive = small, poorly fitted or top-dose-only effect, or another doubt; inactive = no such curve, though single readings can be large or run the other way.

SMILES	ALDH1A1 inh	ALOX12 inhib	LMNA splice mod	PNC assembly inh	HPGD block
CC1(C)OC2C(CO)OC(n3cnc4c(=O)[nH]c(N)nc43)C2O1 (centres undefined)	i	i	i	nt	i
O=C(C1=C[C@@H](c2ccc(C(F)(F)F)cc2)C[C@@H](OCc2ccc(CO)cc2)O1)N1CCN(Cc2ccc3c(c2)OCO3)CC1	13µM	nt	nt	nt	nt
Cc1ccc(/C=C2/NC(=O)N(c3ccccc3)C2=O)o1	10µM	i	?	i	i
CCOC(=O)C1=C(C)NC(=S)NC1c1ccsc1 (centres undefined)	7.1µM	nt	i	nt	nt
Cc1cc(C)n(-c2ccc(OCC(=O)O)nn2)n1	?	i	i	-115.4	i
Cc1nn(Cc2ccccc2)c(C)c1/C=N/NC(=O)CNc1cccc(C(F)(F)F)c1	i	i	i	i	i
COc1cccc2c1OC1(C)CC2NC(=O)N1c1cccc(C(=O)N2CCN(c3ccccc3)CC2)c1 (centres undefined)	i	nt	i	nt	nt
CCCCN(Cc1ccccc1)C(=O)CCN1C(=O)C2C3C=CC(C3)C2C1=O (centres undefined)	2.2µM	nt	i	nt	nt
O=C(NN1C(=O)C2C3C=CC(C3)C2C1=O)c1ccccc1 (centres undefined)	i	nt	i	nt	nt
CCCN1C(=O)/C(=N\OCC(=O)Nc2ccc(C(C)C)cc2)c2ccccc21	0.5µM	i	?	i	i
CC[C@@]1(O)C(=O)COc2c1cc1n(c2=O)Cc2c-1nc1cccc(C(C)C)c1c2[Si](C)(C)C	?	i	nt	nt	?
COc1ccc2[nH]cc(CCNc3ccnc(-c4c(C)noc4C)n3)c2c1	i	nt	i	nt	nt
CN1CCN(C(=O)C2=C[C@@H](c3ccc(Br)cc3)C[C@@H](OCc3ccc(CO)cc3)O2)CC1	i	nt	nt	nt	nt
Cc1ccccc1OCCNC(=O)c1ccc2ccccc2n1	i	i	i	i	i
CCCN(CCC)C(=O)COc1cc(=O)n(CC)c2ccccc12	i	i	?	i	25µM
Cc1cc(O)ccc1N/C=C(\C#N)c1nc2ccccc2o1	i	i	?	i	?
Cc1ccccc1NC(=O)CN1C(=O)S/C(=C\c2cccn2-c2cccc(C(=O)O)c2)C1=O	?	i	i	?	28.2µM
O=c1cnc2cnc(Nc3ccccc3)nc2n1C1CC1	i	nt	i	nt	nt
Cc1ccc(/C=N/N2CCCCC2)o1	i	nt	i	nt	nt
CN1C(=O)C(O)(CC(=O)c2cccc(-n3cccc3)c2)c2ccccc21 (centres undefined)	?	i	i	i	i
CCCN1C(=O)SC(CC(=O)Nc2ccccc2C)C1=O (centres undefined)	10µM	i	i	i	i
COc1ccccc1CNC(=O)C1CCC(CNc2c(N3CCOCC3)c(=O)c2=O)CC1 (centres undefined)	i	i	i	i	i
Cc1ccc(Cl)cc1N1CCN(C(=O)c2sc3nc4n(c(=O)c3c2C)CCC4)CC1	nt	nt	i	nt	nt
O=C(/C=C1\NCC2c3ccccc3CCN2C1=O)c1ccccc1 (centres undefined)	20µM	i	i	i	i
COC(=O)c1cc(C(=O)OC)cc(N2C(=O)CC(Sc3nc(C)cc(C)n3)C2=O)c1 (centres undefined)	12.6µM	i	i	i	i
SMILES	ALDH1A1 inh	ALOX12 inhib	LMNA splice mod	PNC assembly inh	HPGD block
Cc1ccccc1NC(=O)c1c(C)nn(-c2ccccc2)c1Cl	?	i	?	i	28µM
Cc1ccc(/C=N/NC(=S)NCCc2ccccc2)s1	?	nt	i	nt	nt
Cc1ccc2sc(NNC(=O)c3cc(=O)c4ccccc4o3)nc2c1C	12.6µM	nt	nt	nt	nt
Oc1cccc(C(=S)N2CCCCC2)c1	11µM	nt	nt	nt	nt
Cc1cccc(CNS(=O)(=O)c2ccc3[nH]c(=O)ccc3c2)c1	nt	nt	i	nt	nt
CCc1ccccc1Nc1nn2c(=O)c3ccc(C(=O)NCc4cccs4)cc3nc2s1	nt	nt	i	nt	nt
N#C/C(=C\c1cccc([N+](=O)[O-])c1)C(=O)NCC1CCCO1 (centres undefined)	i	nt	nt	nt	nt
O=C(CN(Cc1ccccc1)S(=O)(=O)c1ccc(Br)cc1)NCc1ccco1	12.6µM	i	i	i	i
O=C(c1ccc(Br)cc1)N1CCCC1	i	i	i	i	7.9µM
CCC1=NN2C(=N)/C(=C\c3ccc(SCc4ccco4)o3)C(=O)N=C2S1	i	i	i	i	i
CCCCC(=O)Nc1cccc(-c2cn3ccccc3n2)c1	28µM	i	?	?	nt
